This is part of a sample that, as a whole, favours compounds with a hit. Of some 83,000 tested, about 20% had one in any assay.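 Activity criterion: percent growth below 10, measured after cells in 96-well plates were exposed to a single compound concentration for 48 hours.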 Values without a mark were called inactive. Active and inactive are the calls of the source.
Tests used:
Assay in all cases: NCI-60 one-dose screen, 48 h (100 = growth as untreated, 0 = no growth, -100 = all killed)
Conditions in all cases: 10 µM
SN12C renal = test system: SN12C renal
UO-31 renal = test system: UO-31 renal
TK-10 renal = test system: TK-10 renal
ACHN renal = test system: ACHN renal
CAKI-1 renal = test system: CAKI-1 renal
A498 renal = test system: A498 renal
CCRF-CEM leukemia = test system: CCRF-CEM leukemia
MOLT-4 leukemia = test system: MOLT-4 leukemia
SR leukemia = test system: SR leukemia
RPMI-8226 leukemia = test system: RPMI-8226 leukemia
OVCAR-8 ovarian = test system: OVCAR-8 ovarian
OVCAR-5 ovarian = test system: OVCAR-5 ovarian
OVCAR-4 ovarian = test system: OVCAR-4 ovarian
SK-OV-3 ovarian = test system: SK-OV-3 ovarian
OVCAR-3 ovarian = test system: OVCAR-3 ovarian
HS 578T breast = test system: HS 578T breast
NCI/ADR-RES ovarian = test system: NCI/ADR-RES ovarian
T-47D breast = test system: T-47D breast
IGROV1 ovarian = test system: IGROV1 ovarian

SMILES	growth (SN12C renal)	growth (UO-31 renal)	growth (TK-10 renal)	growth (ACHN renal)	growth (CAKI-1 renal)	growth (A498 renal)	growth (CCRF-CEM leukemia)	growth (MOLT-4 leukemia)	growth (SR leukemia)	growth (RPMI-8226 leukemia)	growth (OVCAR-8 ovarian)	growth (OVCAR-5 ovarian)	growth (OVCAR-4 ovarian)	growth (SK-OV-3 ovarian)	growth (OVCAR-3 ovarian)	growth (HS 578T breast)	growth (NCI/ADR-RES ovarian)	growth (T-47D breast)	growth (IGROV1 ovarian)
Nc1ccc2c(c1)C1(CCC2)NC(=O)NC1=O (centres undefined)	97.3%	93.3%	109%	101%	95.7%	101%	96.9%	98.8%	89.7%	98.4%	100%	92.8%	106%	109%	110%	103%	108%	96.3%	
CC1(C)N=C(N)N=C(N)N1c1ccc(CCc2ccccc2)c(Cl)c1	18.9%	87.9%	21%	28.7%	53.2%	40.9%	19.8%	20.2%		26.2%	16.8%	36.3%	38%	36.3%	23.7%	69.3%	104%	30.3%	28.1%
CN(C)CCS(=O)(=O)CCN(C)C	97.2%	113%	103%	107%	112%	96%	102%	104%		108%	99.5%	105%	120%	98.8%	110%	98.9%	105%	111%	119%
COc1ccc(Nc2nc3ccc(NC(=O)NC4CCCCC4)cc3[nH]c2=O)cc1	91.6%	94.5%	117%	94.8%	87.7%	109%	91.6%		103%	66.2%	91.4%	104%	113%	96.1%	112%	69.6%	103%	92.8%	94.1%
O=C(CCCCC[P+](c1ccccc1)(c1ccccc1)c1ccccc1)NC(COC(=O)C(Cl)Cl)(COC(=O)C(Cl)Cl)COC(=O)C(Cl)Cl	96.8%	94%	87.4%	113%	107%	89.7%	88.7%	97.6%	88.8%	83.3%	95%		100%	94.3%	103%	110%	114%	90.8%	100%
c1ccc2c(-c3nc(N4CCOCC4)c4c5c(sc4n3)CCCCCC5)cccc2c1	99.5%	101%	116%	100%	99.2%	102%	96.9%	97.2%	94.8%	112%	101%	103%	106%	111%		104%	109%	95%	112%
COc1ccc(-c2nc(-c3nc4cc(Cl)c(F)cc4[nH]3)c3ccccn23)cc1	66.3%	28%	64.7%	79.1%	67.1%	32.4%	35.6%	43.4%	33.7%	8.97% (active)	40.5%		57.6%	105%	81.3%	133%	60.2%	39.7%	74.6%
NC(=O)CC1(c2ccccc2)CCCCC1	101%	93.1%	109%	104%	96.8%	102%	98.9%	94.2%	90.9%	99.1%	107%	111%	103%	103%	103%	115%	107%	97.5%	
COc1ccc(/C=C2/CN(C(=O)c3ccccc3F)C/C(=C\c3ccc(OC)cc3)C2=O)cc1	65.7%	46.1%	130%	65.2%	67.6%	122%	4.22% (active)	23.5%	-23.2% (active)	-19% (active)	19%		61.3%	76.7%	26.9%	38.9%	50.4%	62.7%	30.6%
COc1cc(-c2cc(/C=C3\C(=O)Nc4cc(Cl)ccc43)[nH]n2)cc(OC)c1OC	12.1%	30.4%	60.9%	58%	38.8%	50.4%	13.2%	13.5%	16.8%	-28% (active)	23.9%		19%	74.2%	40.6%		10.2%	24.9%	4.31% (active)
CCOC(=O)N1C/C(=C/c2ccc(Cl)cc2)C(=O)/C(=C/c2ccc(Cl)cc2)C1	72.2%	45.2%	99.5%	74.7%	65.5%	79.7%	26%	21.5%	-5.62% (active)	-11.6% (active)	27.8%	120%	60.5%	83.7%	27.4%		71%	69.8%	44%
Cc1ccc(NC(=O)NC2CCCCC2)cc1	106%	96%	110%	106%	104%	98.2%	98.9%	102%		108%	106%	103%	114%	95.8%	109%	107%	110%	93.2%	105%
CS(=O)(=O)Nc1ccc(Nc2c3ccccc3nc3cc([N+](=O)[O-])ccc23)cc1	20.3%	16.6%	16%	12.6%	37.7%	45.4%	2.39% (active)	4.17% (active)		0.427% (active)	16.6%	67.7%	46.8%	53.3%	-1.65% (active)	60.3%	87%	-11% (active)	10.5%
O=C1/C(=C/c2ccc([N+](=O)[O-])o2)Oc2ccccc21	-2.18% (active)	-61.5% (active)	-55.8% (active)	-9.64% (active)	-4.42% (active)	70.3%	-1.87% (active)		9.39% (active)	-0.688% (active)	2.87% (active)	8.57% (active)	-68.6% (active)	84%	-69.7% (active)	57.3%	14.8%	8.17% (active)	-22.7% (active)
Cc1ncc(-c2ccoc2)c(NC2CCCCCC2)n1	98.5%	71.7%	109%	99.6%	94.4%	105%	107%	84%	96.1%	105%	99.1%	107%	105%	93.8%	101%		102%	92%	96.4%
COc1ccc2c(c1)O/C(=C\c1ccc([N+](=O)[O-])s1)C2=O	41.6%	24%	42.5%	25.4%	44.2%	85.1%	10.1%	10.7%	12.1%	1.62% (active)	0.767% (active)		-32.2% (active)	60.2%	-30.5% (active)		54.5%	16%	-29.4% (active)
Cc1ccc(Nc2cc(C)nc(NCCCNc3ccnc4cc(Cl)ccc34)n2)cc1	-81% (active)	-95% (active)	-94.7% (active)	-98.2% (active)	-87.2% (active)	-59.4% (active)	-27.8% (active)	-47.6% (active)		-63.8% (active)	-60.7% (active)	1.62% (active)	-26.1% (active)	-47.5% (active)	-79.9% (active)	-58.6% (active)	-33% (active)	-73% (active)	7.69% (active)

Source: PubChem BioAssay (NCI)
